# Source: PubChem BioAssay (National Center for Advancing Translational Sciences (NCATS))
# CHX counter = Cycloheximide Counterscreen for Small Molecule Inhibitors of Shiga Toxin; max response, %; AID 2314, 2010; cell reporter, cycloheximide protein synthesis inhibition counterscreen; actives 12% (n = 300,000); in the data active = max response mostly above about 13%, no sharp cut-off; inactive = mostly below about 14%; also: read at 38.3 µM for the half of the compounds with a filed dose; 0% is about no effect
# NS1 function inh = qHTS Assay for Inhibitors of Influenza NS1 Protein Function; Potency, µM (series often up to 46.1 µM), inactives show at the highest dose activity, positive = more growth; actives 0.4% (n = 270,000); AID 2326, 2010; calls by dose curve; also: potency is read from the fitted curve at half-maximal effect; actives are rising curves; nearly all actives have a fitted effect of over 50% in size
#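 In this qHTS, NS1 from influenza A is expressed in budding yeast, where it slows growth. Cells are switched from glucose to 2% galactose medium (pH 6.0, -URA), treated with compound, and growth recovery is read at OD600.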
# AmpC inh detg = qHTS Inhibitors of AmpC Beta-Lactamase (assay with detergent). P00811. AmpC hydrolysis of nitrocefin, absorbance 480 nm, 0.01% Triton. Potency, µM (top dose mostly 114 µM), without a hit: at the highest dose activity change, negative = inhibition, actives largely listed as inhibitors. actives 0.041% (n = 370,000). AID 485294, 2010;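 also: potency is read from the fitted curve at half-maximal effect; 0% = no-compound wells and -100% = no-enzyme wells; nearly all actives have a fitted effect of over 25% in size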
# Target sequence (P00811 whole entry, looked up): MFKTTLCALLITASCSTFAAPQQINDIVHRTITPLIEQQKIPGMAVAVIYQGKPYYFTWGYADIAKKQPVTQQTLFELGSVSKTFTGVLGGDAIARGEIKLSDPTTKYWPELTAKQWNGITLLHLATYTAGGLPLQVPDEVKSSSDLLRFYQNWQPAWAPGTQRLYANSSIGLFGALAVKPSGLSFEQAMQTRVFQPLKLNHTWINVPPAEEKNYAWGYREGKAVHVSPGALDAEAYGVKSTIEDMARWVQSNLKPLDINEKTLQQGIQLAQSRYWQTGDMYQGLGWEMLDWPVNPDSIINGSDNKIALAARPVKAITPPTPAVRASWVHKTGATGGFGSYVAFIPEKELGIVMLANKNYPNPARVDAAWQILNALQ
#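 AmpC (5.3 nM in the dispensed reagent) in 20 mM phosphate pH 7.0 with 0.01% (detergent screen) or 0.0001% Triton X-100 was preincubated with compounds for 15 min at room temperature. Nitrocefin was then added from an 800 uM solution, and hydrolysis was followed at 480 nm.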
# AmpC no deterg = qHTS Inhibitors of AmpC Beta-Lactamase (assay without detergent) | P00811 | AmpC nitrocefin hydrolysis, absorbance 480 nm, 0.0001% Triton | Potency, µM (series often up to 57.1 µM), for the others: at the highest dose activity change, negative = inhibition, usual class: inhibitors | actives 0.52% (n = 330,000);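 also: potency is read from the fitted curve at half-maximal effect; plate controls were no compound for no effect and no enzyme for full effect; nearly all actives have a fitted effect of over 20% in size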
#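 20 mM phosphate pH 7.0 + 0.01% (detergent screen) or 0.0001% Triton X-100; 5.3 nM AmpC reagent; cpd preinc 15 min RT; nitrocefin (800 uM stock) to start; A480 q20 s × 4 min; Activity was normalised to no-enzyme and no-compound control wells.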
# Shiga inhibitor = A qHTS for Small Molecule Inhibitors of Shiga Toxin | Vero cells, Shiga toxin protein synthesis inhibition reporter | inhibition, % at 38.7 µM | actives 9.2% (n = 290,000) | AID 2315, 2010; in the data active = inhibition mostly above about 28%, no sharp cut-off; inactive = mostly below about 43%; also: 0% is about no effect
# Starred values were filed as active, the others as inactive; i = inactive; ? = inconclusive; . = not tested or not shown; [ ] = dose if it differs, or a comment. This is one part of a sample in which hits are shown more often than they occur. Unless noted, calls follow the shape of the dose curve; as a rule, active = well fitted curve in the direction sought with a large enough effect; inconclusive = small, poorly fitted or top-dose-only effect, or another doubt; inactive = no such curve, though single readings can be large; an effect the other way counts as inactive or inconclusive.
SMILES,CHX counter,NS1 function inh,AmpC inh detg,AmpC no deterg,Shiga inhibitor
Cc1ccc(CNC(=O)Cn2ncn3cccc3c2=O)cc1,21.0*,2.0%,-12.6%,-24.5%,23.3*
COC(=O)c1c(NC(=O)c2ccc(C(C)(C)C)cc2)sc2c1CCC(C)C2 (stereo not drawn),.,.,10.1%,.,.
O=C(Nc1ccc2ccccc2n1)c1ccccc1,49.2*,-6.6%,-19.0%,-28.2%,66.4*
Cc1nc2cc(NCc3ccc(Cl)cc3)ccc2n1C,30.3*,-4.1%,1.7%,11.5%,71.1*
COc1ccccc1N(Cc1ccccc1)S(=O)(=O)c1cccc(C(=O)Nc2ccc(C)cn2)c1,.,.,-8.4%,-30.7%,.
Cc1oc2ncn(CC(C)C)c(=O)c2c1C(=O)N(CCN(C)C)Cc1ccccc1,.,.,19.2%,.,.
Cc1cc(C)cc(C(=O)Nc2c3c(nn2-c2ccccc2C)CS(=O)(=O)C3)c1,.,.,1.6%,.,.
O=C(/C=C/c1cccc(Cl)c1)NCc1cccs1,38.3*,-24.7%,2.0%,-40.8%,41.4*
CC1CCN(C(=O)c2cc(-c3ccc(Cl)cc3)on2)CC1,.,.,18.5%,.,.
COc1ccc(-c2csc3nc[nH]c(=O)c23)cc1,2.2,.,3.0%,-8.6%,17.9
Oc1ccccc1/C=N/Nc1nccnc1Cl,37.7*,-186.4%,-0.7%,-22.9%,106.4
O=C(NC(=S)Nc1ncccn1)c1ccc(Cl)cc1Cl,30.2*,.,0.8%,-19.6%,127.2*
O=c1c2cccc3c(N4CCOCC4)ccc(c32)c2nc3ccccc3n12,29.2*,-3.9%,4.7%,-7.8%,73.0*
COCCN1CCN(C(=O)c2cc(COc3ccc(F)cc3F)on2)CC1,1.5,5.3%,?,12.1%,9.8
O=C(CN1CCC(NC(=O)Nc2ccccc2)CC1)Nc1ccccc1F,-4.4,-4.6%,-9.9%,-17.6%,16.5
C/C(=N/NC(=O)c1cc(C)[nH]n1)c1ccco1,26.6*,-0.2%,1.0%,-17.2%,41.7*
CC(C)(C)c1ccc(/C=C2\SC(=O)N(CCNC(=O)c3cccc(S(=O)(=O)N4CCOCC4)c3)C2=O)cc1,68.8*,4.4%,?,76.8%,130.9*
Cc1ccccc1NC(=O)C[n+]1cc(-c2ccccc2)n2c1CCC2,-1.5,3.3%,1.0%,0.2%,14.0
O=C(Nc1ccc2c(c1)nc1n2CCSC1)c1ccco1,12.5,?,-4.0%,-5.9%,34.2
CCOc1ccc2nc(N3CCCC(C(=O)NCCCN4CCCCC4)C3)sc2c1 (stereo not drawn),19.7*,-5.2%,-10.5%,66.5%,35.8*
Cn1cc(Br)c(C(=O)NNC(=O)c2ccccc2)n1,1.2,5.6%,?,-21.9%,-1.2
COC(=O)C(O)(c1ccc(NC(=S)NC(=O)c2ccccc2)cc1)C(F)(F)F (stereo not drawn),13.6,11.8%,-14.7%,-21.8%,-1.6
COc1cccc(N2CCN(C(=O)c3ccc(CS(=O)c4cccc(Cl)c4)o3)CC2)c1 (stereo not drawn),.,.,11.2%,.,.
CCCNC(=O)c1cc(S(=O)(=O)N2CCc3ccccc32)cn1C,0.7,7.9%,-10.9%,-2.3%,10.0
O=C(Nc1ccc(Cl)cc1)NC1CCCCC1,38.0*,-5.7%,?,-7.3%,99.7
SMILES,CHX counter,NS1 function inh,AmpC inh detg,AmpC no deterg,Shiga inhibitor
COc1ccc(/C=N/NC(=O)c2ccoc2C)cc1CN1CCN(c2ccc(F)cc2)CC1,45.2*,-4.9%,-7.2%,23.0%,51.1*
COc1ccc(NC(=O)C2CCCN(C(=O)Nc3ccc(F)cc3)C2)cc1OC (stereo not drawn),-5.1,8.4%,-4.9%,2.8%,-1.8
Cc1cc(C)n(C(=O)c2cc3sccc3[nH]2)n1,30.0*,-11.1%,-8.4%,-30.7%,64.1*
CC(C)Oc1ccc(C(=O)Nc2ccc3c(c2)n(C)c(=O)n3C)cc1,23.5,12.8%,-3.3%,55.2%,47.4
NNc1nc2c(Cl)c(Cl)ccc2s1,25.1*,-5.0%,?,-42.7%,30.3*
c1ccc(CSc2nnc3c4ccccc4c4ccccc4c3n2)cc1,-2.3,-3.1%,?,-13.4%,9.5
O=S(=O)(NCc1ccccn1)c1cccc2cccnc12,.,1.0%,.,.,.
O=C(Nc1ccc2ccccc2c1)c1cccc(F)c1,51.9*,-36.5%,-12.2%,-37.9%,89.5*
COC(=O)c1cc(NC(=O)c2ccccc2)c(=O)oc1C,12.9,-6.9%,-4.4%,-14.6%,21.7
CCCn1c(NCc2ccccn2)nc2ccccc21,10.1,-5.9%,?,-8.8%,15.8
O=C(N/N=C/c1cccn1-c1cccc(C(=O)O)c1)Nc1ccccc1,31.3*,19.6%,-5.1%,-3.2%,52.0*
Cc1ccc(Cl)cc1NC(=O)c1ccc(CSc2nnnn2C)cc1,1.0,-2.9%,-4.3%,-24.2%,-20.1
COc1ccc(NC(=O)Nc2cc3oc4ccccc4c3cc2OC)cc1,9.6,-1.0%,2.2%,-38.7%,-18.2
CC(=O)C1=C(c2ccccc2)N(C(C)=O)n2c(nnc2C2CCCCC2)S1,.,.,8.5%,.,.
CN1C(=O)/C(=C\c2ccc(N3CCCCC3)o2)C(=O)NC1=S,27.4*,10.1%,?,-7.7%,38.5*
O=C(Nc1ccc2nn(-c3ccccc3)nc2c1)c1ccco1,46.6*,-3.9%,-10.0%,7.9%,72.1*
COc1ccc(NC(=O)c2cc3c(=O)n(Cc4cccnc4)ccc3nc2C)cc1Cl,.,.,26.4%,.,.
Cc1nc(C/C(=N\Nc2ccccc2)c2ccc(O)cc2O)cs1,7.9,1.1%,-5.2%,-56.0%,21.3
CN(C)c1ccc(/C=C(\C#N)C(=O)c2ccccc2)cc1,14.2*,-2.9%,1.5%,-25.8%,41.3
O=C(NCc1ccc(F)cc1)N1CCc2ccccc2C1,36.3*,-7.9%,7.0%,3.1%,68.9
O=C(CSc1nc(=O)[nH]c2c1CCC2)Nc1cc(C(F)(F)F)ccc1Cl,.,.,-2.3%,.,.
Cc1ccc(C2(C(F)(F)F)N=C3Sc4cc(C)ccc4N3C(=O)N2)cc1 (stereo not drawn),6.8,18.0%,2.7%,-16.0%,-1.8
CC1=NN(c2nc(-c3ccc(C)cc3)cs2)C(=O)C1N=Nc1ccccc1O (stereo not drawn),43.1*,3.8%,-4.9%,-36.2%,50.0*
CCc1nc2ccc(C(=O)NCCc3ccco3)cc2nc1CC,44.7*,-8.1%,-2.1%,0.0%,64.8*
COc1ccc(-c2coc3cc(O)cc(O)c3c2=O)cc1OC,26.7*,-5.7%,4.8%,-35.6%,56.0*
CCCn1c(SCC(=O)N2CCCCC2)nnc1C(C)C,14.7*,1.0%,-0.2%,-8.0%,43.3*
